Laboratory results taken from PubChem BioAssay.
For some of these results: Entries with a potency or affinity are not part of this list. The source made the active and inactive calls.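 How the source made its calls, unless noted: active means primary screen hit whose calcium fluorescence ratio, in both repeats, exceeds the weak agonist control mean by 3 SD; inactive means the rest.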

Experiments:
[1] = tested on: TRPC4 beta (transient receptor potential cation channel C4), mouse; experiment: activators of mouse TRPC4 channel, confirmation, cell-based, Fluo4 calcium, HEK293 TRPC4beta/mu-opioid, duplicates, 10 µM (AID 2426;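 active means fluorescence ratio normalized to control raised more than 50% in primary screen plus both repeat runs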); conditions: Fluo4 calcium fluorescence, at 10 µM; stronger effect = higher value
[2] = tested on: transient receptor potential cation channel C4 beta (TRPC4), mouse; experiment: activators of mouse TRPC4 channel, confirmation, cell-based, second round, Fluo4, HEK293 TRPC4beta/mu-opioid, 1 µM (AID 2461;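 active means primary screen active and over 50% activation in each of two duplicate runs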); conditions: Fluo4 calcium fluorescence, at 1 µM; stronger effect = higher value
[3] = tested on: TRPC4 (transient receptor potential cation channel C4 beta), mouse; experiment: positive allosteric modulators of mouse TRPC4, confirmation, cell-based, second round, Fluo-4, HEK293 TRPC4beta/mu-opioid, 1 µM (AID 2554;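 active means primary screen hit whose fluorescence ratio, in both repeats, exceeds the weak agonist control mean by 3 SD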); conditions: DAMGO EC20, Fluo-4 calcium flux, at 1 µM; stronger effect = higher value
[4] = tested on: TRPC4 beta (transient receptor potential cation channel C4), mouse; experiment: positive allosteric modulators of mouse TRPC4, confirmation, cell-based, Fluo-4, HEK293 TRPC4beta/mu-opioid (AID 2555); conditions: DAMGO EC20, Fluo-4 calcium flux, at 10 µM; stronger effect = higher value
[5] = biological target: Short transient receptor potential channel 4 (Mus musculus) (UniProt Q9QUQ5); experiment: inhibitors of mouse TRPC4 channel, confirmation, cell-based, Fluo4, HEK293 TRPC4beta/mu-opioid (AID 2636;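 active means calcium signal cut by more than 3 SD below the full-agonist control yet still positive, in both repeats and the earlier primary screen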); conditions: DAMGO, Fluo4 calcium flux, at 10 µM; stronger effect = higher value
[6] = biological target: Short transient receptor potential channel 4 (Mus musculus) (UniProt Q9QUQ5); experiment: inhibitors of mouse TRPC4 channel, confirmation, cell-based, second round, Fluo4, HEK293 TRPC4beta/mu-opioid, 1 µM (AID 2637;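 active means calcium signal ratio cut to more than 3 SD under the fully stimulated control mean yet still positive, in both repeats and the primary screen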); conditions: Fluo4 calcium flux, DAMGO, at 1 µM; stronger effect = higher value
[7] = biological target: Short transient receptor potential channel 4 (Mus musculus) (UniProt Q9QUQ5); experiment: mouse TRPC4 channel activators, dose response, cell-based, HEK293 TRPC4/mu-opioid, Fluo-4 calcium (AID 434937;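 active means primary screen activator hit with a dose response curve and TRPC4 channel activation at any tested dose; inactive means no activation, no dose response, or not a primary hit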)
[8] = biological target: Short transient receptor potential channel 4 (Mus musculus) (UniProt Q9QUQ5); experiment: TRPC4 positive allosteric modulators, dose response, cell-based, HEK293 TRPC4/mu-opioid, Fluo-4 calcium, EC20 DAMGO (AID 434941;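 active means earlier screen potentiator hit that boosts the TRPC4 ion channel at some dose, with a dose response; inactive means no potentiation, no dose response, or not a prior hit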;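 further: calcium entry triggered by an EC20 dose of DAMGO at the co-expressed mu-opioid receptor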)
[9] = biological target: Short transient receptor potential channel 4 (Mus musculus) (UniProt Q9QUQ5); experiment: mouse TRPC4 channel inhibitors, dose response, cell-based, HEK293 TRPC4/mu-opioid, Fluo-4 calcium (AID 434942;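 active means primary screen inhibitor hit that blocks the TRPC4 channel at some tested dose, yielding a dose curve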)
[10] = biological target: Short transient receptor potential channel 6 (Mus musculus) (UniProt Q61143); experiment: inhibition of mouse TRPC6 channel, confirmation, selectivity assay for TRPC4 inhibitor project, cell-based, HEK293, membrane potential dye, duplicate (AID 434948;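 active means active in primary screen and both duplicates, each dropping signal beyond three positive-control SD with fluorescence still positive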); conditions: HEK293 TRPC6, membrane potential dye fluorescence, at 10 µM, stimulated with maximal-effect acetylcholine; stronger effect = higher value
[11] = biological target: Short transient receptor potential channel 6 (Mus musculus) (UniProt Q61143); experiment: activation of mouse TRPC6 channel, confirmation, selectivity assay for TRPC4 activator project, cell-based, HEK293, membrane potential dye, duplicate (AID 434950;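 active means membrane potential signal rise above negative control mean plus 3 SD in both duplicates, also active in the earlier TRPC4 screen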;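 on activation: 0% = buffer only wells and 100% = acetylcholine maximal-effect wells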); conditions: HEK293 TRPC6, membrane potential fluorescence, at 10 µM; stronger effect = higher value
[12] = biological target: Short transient receptor potential channel 6 (Mus musculus) (UniProt Q61143); experiment: TRPC6 potentiation by TRPC4 potentiator hits, confirmation, selectivity assay for TRPC4 potentiator project, HEK293 cells, membrane potential dye, duplicate (AID 434952;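 active means compound raising the membrane signal above positive-control mean plus 3 SD in both repeats, and a primary screen hit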); conditions: HEK293 TRPC6, membrane potential dye fluorescence, at 10 µM, maximal acetylcholine added after compound; stronger effect = higher value
[13] = biological target: Short transient receptor potential channel 4 (Mus musculus) (UniProt Q9QUQ5); experiment: calcium flux activators in TRPC4/5HT1a cells, counter-screen for TRPC4 activator project, cell-based, second counter screen, HEK293 TRPC4/5HT1a, Fluo-4 (AID 434977;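 active means calcium signal rise above buffer-control mean plus 5 SD in both duplicates, and also a hit in the primary screen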); conditions: Fluo-4 calcium flux, at 10 µM; stronger effect = higher value
[14] = calcium flux inhibitors in TRPC4/5HT1a cells, confirmation, counter-screen for TRPC4 inhibitor project, cell-based, second counter screen, HEK293 TRPC4/5HT1a, Fluo-4 (AID 434978;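 active means primary screen active whose calcium signal fell more than 3 SD beyond the full-serotonin control mean in both duplicate plates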;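 on outcome: serotonin given first at submaximal then at maximal dose after compound preincubation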); conditions: Fluo-4 calcium flux, at 10 µM, serotonin added to trigger calcium flux; stronger effect = higher value
[15] = tested on: TRPC4 (mouse), co-expressed with 5HT1a in HEK293; experiment: calcium flux potentiators in TRPC4/5HT1a cells, confirmation, counter-screen for TRPC4 potentiator project, cell-based, second counter screen, HEK293 TRPC4/5HT1a, Fluo-4 (AID 434979;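 active means signal rise over 3 SD above mean of control wells given weak agonist, in both repeats and first screen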); conditions: Fluo-4 calcium flux, at 10 µM, serotonin added at its EC20 dose; stronger effect = higher value
[16] = calcium flux activation in mu-opioid HEK293 cells, confirmation, counter-screen for TRPC4 activator project, cell-based, HEK293 mu-opioid receptor line (AID 449723;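 active means hit in primary screen, with calcium signal over 5 SD above buffer well mean in both duplicates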;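 further: counter screen cells carry the mu-opioid receptor alone and lack TRPC4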); conditions: Fluo-4 calcium fluorescence, at 10 µM; stronger effect = higher value
[17] = calcium flux enhancement in mu-opioid HEK293 cells, confirmation, counter-screen for TRPC4 allosteric potentiator project, cell-based, HEK293 mu-opioid receptor line (AID 449724;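 active means calcium signal rise more than 3 SD above the low-dose agonist control mean, in both duplicate plates and the primary screen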); conditions: Fluo-4 calcium flux, at 10 µM, compound added before EC20 DAMGO stimulus; stronger effect = higher value

Short transient receptor potential channel 4 (Mus musculus), sequence (Q9QUQ5 whole entry, looked up): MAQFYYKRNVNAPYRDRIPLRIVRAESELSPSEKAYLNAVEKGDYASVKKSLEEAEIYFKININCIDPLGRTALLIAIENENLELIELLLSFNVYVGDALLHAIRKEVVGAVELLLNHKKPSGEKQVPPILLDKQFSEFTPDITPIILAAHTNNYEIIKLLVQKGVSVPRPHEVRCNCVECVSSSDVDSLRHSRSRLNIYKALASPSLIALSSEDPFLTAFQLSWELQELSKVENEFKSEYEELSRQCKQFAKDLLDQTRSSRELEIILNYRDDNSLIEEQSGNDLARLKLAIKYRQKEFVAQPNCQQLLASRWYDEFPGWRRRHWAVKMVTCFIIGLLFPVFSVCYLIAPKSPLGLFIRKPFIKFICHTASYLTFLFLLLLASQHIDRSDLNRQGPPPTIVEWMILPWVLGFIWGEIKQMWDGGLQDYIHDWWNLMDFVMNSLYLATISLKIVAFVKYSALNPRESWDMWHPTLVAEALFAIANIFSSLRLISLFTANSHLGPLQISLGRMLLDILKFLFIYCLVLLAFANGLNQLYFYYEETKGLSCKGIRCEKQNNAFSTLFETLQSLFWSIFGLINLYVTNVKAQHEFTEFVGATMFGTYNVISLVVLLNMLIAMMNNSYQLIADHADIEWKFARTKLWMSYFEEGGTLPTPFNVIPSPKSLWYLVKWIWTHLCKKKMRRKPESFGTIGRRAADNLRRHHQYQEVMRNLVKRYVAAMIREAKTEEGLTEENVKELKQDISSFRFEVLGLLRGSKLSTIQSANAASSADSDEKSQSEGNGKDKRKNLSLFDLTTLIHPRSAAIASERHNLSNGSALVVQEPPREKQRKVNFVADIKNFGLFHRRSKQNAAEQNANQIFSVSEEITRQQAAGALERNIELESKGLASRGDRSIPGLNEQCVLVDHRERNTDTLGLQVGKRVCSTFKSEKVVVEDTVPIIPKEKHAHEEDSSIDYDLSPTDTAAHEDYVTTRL
Short transient receptor potential channel 6 (Mus musculus), sequence (Q61143 whole entry, looked up): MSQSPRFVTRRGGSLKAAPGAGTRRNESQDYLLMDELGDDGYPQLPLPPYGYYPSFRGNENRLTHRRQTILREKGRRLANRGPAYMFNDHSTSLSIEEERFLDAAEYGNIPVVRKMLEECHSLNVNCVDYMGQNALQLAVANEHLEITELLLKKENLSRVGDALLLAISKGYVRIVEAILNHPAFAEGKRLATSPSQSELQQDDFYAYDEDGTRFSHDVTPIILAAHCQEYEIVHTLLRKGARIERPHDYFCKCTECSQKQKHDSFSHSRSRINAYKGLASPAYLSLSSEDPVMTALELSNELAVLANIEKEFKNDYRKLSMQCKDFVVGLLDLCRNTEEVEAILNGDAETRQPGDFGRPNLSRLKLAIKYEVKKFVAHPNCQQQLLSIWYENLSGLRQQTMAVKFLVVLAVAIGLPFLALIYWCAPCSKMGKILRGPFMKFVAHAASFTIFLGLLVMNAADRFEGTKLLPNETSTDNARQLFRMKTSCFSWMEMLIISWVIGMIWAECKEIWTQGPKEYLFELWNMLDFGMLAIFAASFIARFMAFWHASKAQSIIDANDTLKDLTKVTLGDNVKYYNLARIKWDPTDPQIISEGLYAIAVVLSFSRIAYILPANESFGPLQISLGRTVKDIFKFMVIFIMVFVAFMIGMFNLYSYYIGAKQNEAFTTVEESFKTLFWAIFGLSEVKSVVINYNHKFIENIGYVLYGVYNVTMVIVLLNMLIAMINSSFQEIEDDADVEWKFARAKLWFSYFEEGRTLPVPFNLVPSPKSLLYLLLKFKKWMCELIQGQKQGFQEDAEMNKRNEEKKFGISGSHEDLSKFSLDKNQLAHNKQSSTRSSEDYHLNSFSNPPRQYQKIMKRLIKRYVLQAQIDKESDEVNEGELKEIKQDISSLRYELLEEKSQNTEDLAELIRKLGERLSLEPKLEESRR

CCn1cc(CN2CCC(n3nccc3NC(=O)CCOc3ccccc3)CC2)c(C)n1
inactive: outcome [1] | outcome [2] | outcome [3] | outcome [4] | outcome [5] | outcome [6] | outcome [7] | outcome [8] | outcome [9] | outcome [10] | outcome [11] | outcome [12] | outcome [13] | outcome [14] | outcome [15] | outcome [16] | outcome [17]

CC(C)Cc1nc(Cl)c(C#N)c2c1CCCC2
inactive: outcome [1] | outcome [2] | outcome [3] | outcome [4] | outcome [5] | outcome [6] | outcome [7] | outcome [8] | outcome [9] | outcome [10] | outcome [11] | outcome [12] | outcome [13] | outcome [14] | outcome [15] | outcome [16] | outcome [17]

Cc1[nH]c2ccccc2c1C(=O)CN1C(=O)NC(C)(c2ccc(Cl)cc2Cl)C1=O (centres undefined)
active: potentiation [4] 21% | potentiation [15] 37.7%
inactive: outcome [1] | outcome [2] | outcome [3] | outcome [5] | outcome [6] | outcome [7] | outcome [8] | outcome [9] | outcome [10] | outcome [11] | outcome [12] | outcome [13] | outcome [14] | outcome [16] | outcome [17]

CC(C)CCc1noc(CN2CCN(c3ccc(Cl)cn3)CC2)n1
inactive: outcome [1] | outcome [2] | outcome [3] | outcome [4] | outcome [5] | outcome [6] | outcome [7] | outcome [8] | outcome [9] | outcome [10] | outcome [11] | outcome [12] | outcome [13] | outcome [14] | outcome [15] | outcome [16] | outcome [17]

CCC(=O)Nc1cc(ON=C(C)C)cc([N+](=O)[O-])c1
inactive: outcome [1] | outcome [2] | outcome [3] | outcome [4] | outcome [5] | outcome [6] | outcome [7] | outcome [8] | outcome [9] | outcome [10] | outcome [11] | outcome [12] | outcome [13] | outcome [14] | outcome [15] | outcome [16] | outcome [17]

O=S(=O)(Nc1ccc(S(=O)(=O)Nc2cccc3ccccc23)cc1)c1ccccc1
inactive: outcome [1] | outcome [2] | outcome [3] | outcome [4] | outcome [5] | outcome [6] | outcome [7] | outcome [8] | outcome [9] | outcome [10] | outcome [11] | outcome [12] | outcome [13] | outcome [14] | outcome [15] | outcome [16] | outcome [17]

CC1(C)CN=c2s/c(=C\c3ccc(Cl)cc3)c(=O)n2C1
active: potentiation [15] 25.3%
inactive: outcome [1] | outcome [2] | outcome [3] | outcome [4] | outcome [5] | outcome [6] | outcome [7] | outcome [8] | outcome [9] | outcome [10] | outcome [11] | outcome [12] | outcome [13] | outcome [14] | outcome [16] | outcome [17]

Cc1ccsc1C(=O)OCC(=O)NCCNC(=O)COC(=O)c1sccc1C
inactive: outcome [1] | outcome [2] | outcome [3] | outcome [4] | outcome [5] | outcome [6] | outcome [7] | outcome [8] | outcome [9] | outcome [10] | outcome [11] | outcome [12] | outcome [13] | outcome [14] | outcome [15] | outcome [16] | outcome [17]

CC(=O)N1N=C(c2ccc(Br)cc2)OC1(C)CC(=O)Nc1ccccc1 (centres undefined)
inactive: outcome [1] | outcome [2] | outcome [3] | outcome [4] | outcome [5] | outcome [6] | outcome [7] | outcome [8] | outcome [9] | outcome [10] | outcome [11] | outcome [12] | outcome [13] | outcome [14] | outcome [16] | outcome [17]
active: potentiation [15] 13.4%

CCc1cc2c3c(c(=O)oc2cc1OCC(=O)OC)CCCC3
inactive: outcome [1] | outcome [2] | outcome [3] | outcome [4] | outcome [5] | outcome [6] | outcome [7] | outcome [8] | outcome [9] | outcome [10] | outcome [11] | outcome [12] | outcome [13] | outcome [14] | outcome [15] | outcome [16] | outcome [17]

CN(CC(=O)Nc1ccc(F)cc1)C(=O)COC(=O)C1CCN(c2ccc(C(F)(F)F)cn2)CC1
inactive: outcome [1] | outcome [2] | outcome [3] | outcome [4] | outcome [6] | outcome [7] | outcome [8] | outcome [9] | outcome [10] | outcome [11] | outcome [12] | outcome [13] | outcome [15] | outcome [16] | outcome [17]
active: inhibition [5] 70% | inhibition [14] 36.3%

CN1CCN(S(=O)(=O)c2ccc(Br)c3ccccc23)CC1
active: potentiation [15] 26.5%
inactive: outcome [1] | outcome [2] | outcome [3] | outcome [4] | outcome [5] | outcome [6] | outcome [7] | outcome [8] | outcome [9] | outcome [10] | outcome [11] | outcome [12] | outcome [13] | outcome [14] | outcome [16] | outcome [17]

CCc1ccc(OCC(=O)NC2CCCCC2)c(Br)c1
active: potentiation [4] 46% | potentiation [15] 135%
inactive: outcome [1] | outcome [2] | outcome [3] | outcome [5] | outcome [6] | outcome [7] | outcome [8] | outcome [9] | outcome [10] | outcome [11] | outcome [12] | outcome [13] | outcome [14] | outcome [16] | outcome [17]

CC(=O)Oc1ccc(NC(=O)CCC2CCCCC2)c(C(=O)O)c1
inactive: outcome [1] | outcome [2] | outcome [3] | outcome [4] | outcome [6] | outcome [7] | outcome [8] | outcome [9] | outcome [10] | outcome [11] | outcome [12] | outcome [13] | outcome [14] | outcome [15] | outcome [16] | outcome [17]
active: inhibition [5] 68%

O=C(COC(=O)c1cc2c(s1)CCCCC2)NC1CCS(=O)(=O)C1 (centres undefined)
inactive: outcome [1] | outcome [2] | outcome [3] | outcome [4] | outcome [5] | outcome [6] | outcome [7] | outcome [8] | outcome [9] | outcome [10] | outcome [11] | outcome [12] | outcome [13] | outcome [14] | outcome [15] | outcome [16] | outcome [17]

CC(C)Oc1ccc(CCC(=O)NNC(=S)NCc2ccccc2)cc1
active: activation [11] 37.5%
inactive: outcome [1] | outcome [2] | outcome [3] | outcome [4] | outcome [5] | outcome [6] | outcome [7] | outcome [8] | outcome [9] | outcome [10] | outcome [12] | outcome [13] | outcome [14] | outcome [15] | outcome [16] | outcome [17]

CCN(CC)CCNc1ccc(Cl)cc1[N+](=O)[O-]
inactive: outcome [1] | outcome [2] | outcome [4] | outcome [5] | outcome [6] | outcome [7] | outcome [8] | outcome [9] | outcome [10] | outcome [11] | outcome [12] | outcome [13] | outcome [14] | outcome [16] | outcome [17]
active: potentiation [3] 31% | potentiation [15] 17.9%
